Laboratory results: PubChem BioAssay (EPA / NIEHS)
Where “and” joins values, the source holds several entries; their conditions need not be identical. Equal values may be shown once. Records with an inconclusive call do not appear. A structure can be active in one record and inactive in another. Calls of active or inactive are those of the source. How the source made its calls, unless noted: active means hit-call score of the fitted dose curve at least 0.9, where 1 is the maximum; inconclusive means response in the unintended direction; inactive means score below 0.9.

Experiments:
[1] = BSK_3C_VCAM1: BioMAP Diversity Plus: 3C Assay for Vascular cell adhesion molecule 1 (VCAM1) Biomarker Activity (AID 2282999; active means hit-call score of the fitted dose curve at least 0.9, where 1 is the maximum; inactive means score below 0.9); conditions: BioMAP 3C HUVEC, VCAM1 ELISA, cytokine-stimulated; actives raise or lower the signal
Method in brief: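 Vascular primary endothelium (human umbilical vein) was exposed to chemicals and assayed 24 h later. VCAM-1 levels came from ELISA, with DMSO serving as baseline for bidirectional fitting.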

[2] = BSK_4H_Eotaxin3: BioMAP Diversity Plus: 4H Assay for Eotaxin 3 Biomarker Activity (AID 2283000; active means hit-call score of the fitted dose curve at least 0.9, where 1 is the maximum; inactive means score below 0.9); conditions: primary human endothelial cells (HUVEC); actives raise or lower the signal
Method in brief: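 Eotaxin-3 (CCL26) levels were measured by ELISA in HUVEC primary cultures 24 h post-dosing. Gain or loss of signal was fitted in both directions, with DMSO serving as baseline and negative control.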

[3] = molecular target: human Peroxisome Proliferator-activated Receptor alpha (PPARa), PPARA (gene 5465) (UniProt Q07869); experiment: ATG_PPARa_TRANS: Attagene TRANS-FACTORIAL HepG2 Assay for human Peroxisome Proliferator-activated Receptor alpha (PPARa) (AID 2283001);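 on AC50: potency for gain of reporter signal over DMSO so agonist or activator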
Sequence of human Peroxisome Proliferator-activated Receptor alpha (PPARa), PPARA (gene 5465) (Q07869 whole entry, looked up, the tested form may be a part): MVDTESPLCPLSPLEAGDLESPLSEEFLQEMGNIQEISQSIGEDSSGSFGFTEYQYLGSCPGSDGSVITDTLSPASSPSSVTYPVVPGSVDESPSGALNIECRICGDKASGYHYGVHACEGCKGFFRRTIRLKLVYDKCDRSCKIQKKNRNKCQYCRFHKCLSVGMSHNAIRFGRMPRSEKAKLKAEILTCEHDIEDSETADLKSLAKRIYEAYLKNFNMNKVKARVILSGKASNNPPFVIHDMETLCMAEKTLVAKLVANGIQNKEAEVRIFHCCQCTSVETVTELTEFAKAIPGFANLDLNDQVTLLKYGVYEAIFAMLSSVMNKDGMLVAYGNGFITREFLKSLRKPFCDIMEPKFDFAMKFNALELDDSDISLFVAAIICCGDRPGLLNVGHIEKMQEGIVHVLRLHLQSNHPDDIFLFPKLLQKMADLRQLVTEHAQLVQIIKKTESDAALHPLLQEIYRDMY
Method in brief: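 Exposure: 24 h, transiently transfected HepG2 cells. Endpoint: GAL4-UAS reporter mRNA, RT-PCR with capillary electrophoresis fluorescence. Baseline: DMSO; increases fitted.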

[4] = molecular target: human Peroxisome Proliferator-activated Receptor delta (PPARd), PPARD (gene 5467) (UniProt Q03181); experiment: ATG_PPARd_TRANS: Attagene TRANS-FACTORIAL HepG2 Assay for human Peroxisome Proliferator-activated Receptor delta (PPARd) (AID 2283002)
Sequence of human Peroxisome Proliferator-activated Receptor delta (PPARd), PPARD (gene 5467) (Q03181 whole entry, looked up, the tested form may be a part): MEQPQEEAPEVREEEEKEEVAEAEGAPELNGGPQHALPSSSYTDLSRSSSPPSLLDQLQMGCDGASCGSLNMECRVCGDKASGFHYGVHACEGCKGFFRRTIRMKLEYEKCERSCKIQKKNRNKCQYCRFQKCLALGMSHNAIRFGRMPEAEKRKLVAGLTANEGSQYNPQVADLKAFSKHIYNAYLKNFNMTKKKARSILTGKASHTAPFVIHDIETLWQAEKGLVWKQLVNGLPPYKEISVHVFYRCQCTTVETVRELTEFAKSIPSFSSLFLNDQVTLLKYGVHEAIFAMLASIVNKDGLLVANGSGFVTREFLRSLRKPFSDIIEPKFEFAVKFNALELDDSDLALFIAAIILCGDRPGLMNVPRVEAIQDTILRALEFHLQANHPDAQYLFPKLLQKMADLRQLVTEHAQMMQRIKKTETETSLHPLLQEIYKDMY
Method in brief: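 Multiplexed trans-activation format: HepG2 liver cells expressing exogenous NR-Gal4 chimeras and GAL4-UAS reporters were exposed for 24 h. Reporter mRNA was detected by RT-PCR with capillary electrophoresis fluorescence; activity fitted as gain of signal relative to DMSO.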

[5] = read-out: Intercellular Adhesion Molecule 1 (ICAM1), ICAM1 (gene 3383); experiment: BSK_3C_ICAM1: BioMAP Diversity Plus: 3C Assay for Intercellular Adhesion Molecule 1 (ICAM1) Biomarker Activity (AID 2283003; active means hit-call score of the fitted dose curve at least 0.9, where 1 is the maximum; inactive means score below 0.9); conditions: primary human endothelial cells (HUVEC); actives raise or lower the signal
Method in brief: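 Using DMSO as baseline, bidirectional curve fitting was applied to ICAM-1 ELISA signals from HUVEC in the 3C system, measured 24 h after compound addition.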

[6] = molecular target: human Retinoic Acid Receptor beta (RARb), RARB (gene 5915) (UniProt P10826); experiment: ATG_RARb_TRANS: Attagene TRANS-FACTORIAL HepG2 Assay for human Retinoic Acid Receptor beta (AID 2283004)
Sequence of human Retinoic Acid Receptor beta (RARb), RARB (gene 5915) (P10826 whole entry, looked up, the tested form may be a part): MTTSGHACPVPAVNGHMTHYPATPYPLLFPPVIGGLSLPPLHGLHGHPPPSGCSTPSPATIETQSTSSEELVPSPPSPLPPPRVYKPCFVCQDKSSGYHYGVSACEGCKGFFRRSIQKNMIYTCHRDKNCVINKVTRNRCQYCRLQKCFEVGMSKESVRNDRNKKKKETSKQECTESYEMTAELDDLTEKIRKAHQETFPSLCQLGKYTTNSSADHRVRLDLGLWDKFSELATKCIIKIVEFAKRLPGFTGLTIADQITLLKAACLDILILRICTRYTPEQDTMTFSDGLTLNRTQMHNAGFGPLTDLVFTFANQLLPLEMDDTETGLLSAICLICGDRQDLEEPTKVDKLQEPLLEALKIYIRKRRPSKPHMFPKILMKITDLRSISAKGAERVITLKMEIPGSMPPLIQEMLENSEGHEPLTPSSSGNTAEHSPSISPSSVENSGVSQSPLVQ
Method in brief: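 HepG2 cells were transiently transfected with GAL4-UAS reporter units that report activity of exogenous chimeric NR-Gal4 proteins, then exposed to compound for 24 h. Reporter mRNA was quantified by RT-PCR with capillary electrophoresis fluorescence, as gain of signal over DMSO.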

[7] = BSK_3C_Proliferation: Cell Proliferation Assessment in the BioMAP Diversity Plus: 3C Assay (AID 2283006; active means hit-call score of the fitted dose curve at least 0.9, where 1 is the maximum; inactive means score below 0.9;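 on AC50: potency may reflect either rise or fall in cell number versus DMSO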); conditions: primary human endothelial cells (HUVEC)
Method in brief: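 Measured here: sulforhodamine B (0.1%) staining of TCA-fixed sub-confluent umbilical vein endothelial cultures 48 h post-dosing, absorbance 560 nm. DMSO served as negative control and baseline; both signal gain and loss were modelled.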

[8] = molecular target: Peroxisome proliferator-activated receptor gamma (Homo sapiens) (UniProt P37231); experiment: ATG_PPARg_TRANS: Attagene TRANS-FACTORIAL HepG2 Assay for human Peroxisome Proliferator-activated Receptor-gamma (PPARg) (AID 2283007)
Sequence of Peroxisome proliferator-activated receptor gamma (Homo sapiens) (P37231 whole entry, looked up, the tested form may be a part): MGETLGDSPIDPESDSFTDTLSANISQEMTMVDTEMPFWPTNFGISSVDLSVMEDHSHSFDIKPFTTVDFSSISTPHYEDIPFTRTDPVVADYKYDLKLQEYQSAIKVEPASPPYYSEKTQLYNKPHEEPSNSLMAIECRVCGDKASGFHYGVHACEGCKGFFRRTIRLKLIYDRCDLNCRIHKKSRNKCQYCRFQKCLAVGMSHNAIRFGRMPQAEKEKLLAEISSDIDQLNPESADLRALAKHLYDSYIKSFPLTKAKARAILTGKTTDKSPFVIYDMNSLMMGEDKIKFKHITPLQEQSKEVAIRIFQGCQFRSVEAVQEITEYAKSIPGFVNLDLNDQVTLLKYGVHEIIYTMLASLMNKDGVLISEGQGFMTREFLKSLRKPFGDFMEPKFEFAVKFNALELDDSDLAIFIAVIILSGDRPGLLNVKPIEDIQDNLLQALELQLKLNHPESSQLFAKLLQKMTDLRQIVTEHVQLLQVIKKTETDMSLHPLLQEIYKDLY
Method in brief: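 A TRANS-format multiplexed reporter assay measures activity of an exogenous chimeric NR-Gal4 protein in HepG2 cells. After 24 h of chemical exposure, reporter transcripts are amplified, fluorescently labelled and sized by capillary electrophoresis, with gain of signal scored against DMSO.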

[9] = molecular target: Nuclear receptor subfamily 1 group I member 2 (Homo sapiens) (UniProt O75469); experiment: ATG_PXR_TRANS: Attagene TRANS-FACTORIAL HepG2 Assay for human Pregnane X Receptor (PXR) (AID 2283008)
Sequence of Nuclear receptor subfamily 1 group I member 2 (Homo sapiens) (O75469 whole entry, looked up, the tested form may be a part): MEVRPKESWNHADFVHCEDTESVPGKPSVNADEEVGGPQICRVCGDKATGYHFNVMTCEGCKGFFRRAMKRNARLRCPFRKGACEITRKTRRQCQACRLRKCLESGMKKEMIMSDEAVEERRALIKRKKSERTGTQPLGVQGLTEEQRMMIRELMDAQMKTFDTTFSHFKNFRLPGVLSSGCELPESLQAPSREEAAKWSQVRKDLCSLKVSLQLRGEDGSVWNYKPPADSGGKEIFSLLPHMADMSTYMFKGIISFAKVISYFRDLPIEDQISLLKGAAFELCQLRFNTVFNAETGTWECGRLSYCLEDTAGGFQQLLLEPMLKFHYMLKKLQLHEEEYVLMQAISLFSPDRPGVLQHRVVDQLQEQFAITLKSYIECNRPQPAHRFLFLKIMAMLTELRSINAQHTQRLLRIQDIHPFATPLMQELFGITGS
Method in brief: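 Trans-factorial format: exogenous NR-Gal4 fusion activity, not endogenous factor, in transfected human HepG2 liver cells. After 24 h dosing, RNA isolated, reverse-transcribed, amplified and resolved by capillary electrophoresis; induction scored versus DMSO.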

[10] = molecular target: human Retinoic Acid Receptor gamma (RARg), RARG (gene 5916) (UniProt P13631); experiment: ATG_RARg_TRANS: Attagene TRANS-FACTORIAL HepG2 Assay for human Retinoic Acid Receptor gamma (RARg) (AID 2283009);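 on AC50: AC50 is for reporter induction above DMSO meaning RARg activation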
Sequence of human Retinoic Acid Receptor gamma (RARg), RARG (gene 5916) (P13631 whole entry, looked up, the tested form may be a part): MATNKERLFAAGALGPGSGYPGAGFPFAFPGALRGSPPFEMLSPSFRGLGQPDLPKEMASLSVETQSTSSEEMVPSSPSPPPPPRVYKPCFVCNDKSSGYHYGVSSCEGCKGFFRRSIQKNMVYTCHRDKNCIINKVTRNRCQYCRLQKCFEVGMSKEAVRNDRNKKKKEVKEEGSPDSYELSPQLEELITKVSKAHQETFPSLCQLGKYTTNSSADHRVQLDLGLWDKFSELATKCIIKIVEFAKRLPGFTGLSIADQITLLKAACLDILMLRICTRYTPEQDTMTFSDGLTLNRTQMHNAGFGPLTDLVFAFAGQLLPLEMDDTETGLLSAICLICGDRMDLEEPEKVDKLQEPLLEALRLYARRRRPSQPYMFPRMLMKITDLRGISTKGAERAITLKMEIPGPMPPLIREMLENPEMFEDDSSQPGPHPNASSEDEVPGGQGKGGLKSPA
Method in brief: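 Gain-of-signal relative to DMSO is reported from fluorescent capillary electrophoresis of RT-PCR reporter products. These came from HepG2 cells expressing transfected RARg-GAL4 chimeras with UAS reporters, harvested 24 h after dosing.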

Measured: AC50

c1ccc(Nc2ccccc2)cc1
inactive: [1] | [2] | [3] | [4] | [5] | [6] | [7] | [9]
active: [8] 50 µM

CCCCOCCOCCOCc1cc2c(cc1CCC)OCO2
inactive: [1] | [2] | [3] | [4] | [5] | [6] | [10]
active: [7] 24 µM | [8] 16.9 µM | [9] 13.3 µM

S=C(S)NCCNC(=S)S.[Mn+2].[S-]C([S-])=NCCN=C([S-])[S-].[Zn+2]
inactive: [1] | [2] | [3] | [5] | [7] | [8]
active: [1] 7.78 µM and 7.28 µM and 10 µM

C#CCOC(=O)[C@@H](C)Oc1ccc(Oc2ncc(Cl)cc2F)cc1
inactive: [1] | [2] | [3] | [4] | [5] | [7] | [8] | [10]

N#CSCSc1nc2ccccc2s1
active: [1] 6.63 µM and 10.3 µM | [2] 2.64 µM and 9.47 µM | [5] 6.48 µM and 15.4 µM | [7] 824 nM and 2.52 µM | [8] 23.1 µM
inactive: [3] | [4] | [8] | [9] | [10]

Cc1nn(C)c(Oc2ccccc2)c1C=NOCc1ccc(C(=O)OC(C)(C)C)cc1
inactive: [2] | [3] | [4] | [5] | [6] | [10]
active: [1] 32.5 µM | [7] 7.65 µM | [8] 1.88 µM

c1ccc2[nH]c(-c3cscn3)nc2c1
inactive: [1] | [2] | [3] | [4] | [5] | [6] | [7] | [8] | [9]

CCN(CC)C(=O)c1cccc(C)c1
inactive: [1] | [2] | [3] | [4] | [5] | [6] | [7] | [8] | [9] | [10]

CCCCC(CC)COC(=O)c1ccccc1C(=O)O (stereo not given)
inactive: [1] | [2] | [3] | [4] | [5] | [7]

CCCCOC(=O)C(C)Oc1ccc(Oc2ccc(C(F)(F)F)cn2)cc1 (stereo not given)
inactive: [1] | [2] | [3] | [4] | [5] | [6] | [7] | [8] | [9]

CC(C)(C)[C@@H](O)[C@@H](Cc1ccc(Cl)cc1)n1cncn1
inactive: [1] | [2] | [3] | [4] | [5] | [6] | [7] | [8] | [9] | [10]

CC(=O)S[C@@H]1CC2=CC(=O)CC[C@]2(C)[C@H]2CC[C@@]3(C)[C@@H](CC[C@@]34CCC(=O)O4)[C@H]12
active: [1] 29.5 µM | [2] 36.5 µM | [7] 28 µM
inactive: [3] | [4] | [5] | [8]

CCOC(=O)c1ccc(O)cc1
inactive: [1] | [2] | [3] | [4] | [5] | [6] | [7] | [10]
active: [3] 20.5 µM

CN(C)C(=O)Nc1ccc(Cl)c(Cl)c1
inactive: [1] | [2] | [3] | [4] | [5] | [6] | [7] | [8] | [10]
active: [3] 15 µM

O=C(c1ccc(O)cc1O)c1ccc(O)cc1O
active: [8] 49.1 µM [middle of 4 runs]
inactive: [1] | [2] | [3] | [4] | [5] | [6] | [7] | [9] | [10]

CCOC(=O)NCCOc1ccc(Oc2ccccc2)cc1
inactive: [1] | [2] | [3] | [4] | [5] | [6] | [10]
active: [7] 20 µM | [8] 19.3 µM

O=C(O)C1(C(=O)Nc2ccc(Cl)cc2Cl)CC1
active: [7] 32 µM | [8] 35.1 µM
inactive: [1] | [2] | [3] | [4] | [5] | [9] | [10]

OB(O)O
inactive: [1] | [2] | [3] | [4] | [5] | [6] | [7] | [8] | [10]

C[C@]12C[C@H](O)[C@H]3[C@@H](CCC4=CC(=O)CC[C@@]43C)[C@@H]1CC[C@@H]2C(=O)CO
active: [7] 29 µM | [9] 27.7 µM and 11.4 µM
inactive: [1] | [2] | [3] | [4] | [5] | [6] | [8] | [9]

COC(=O)c1c(Cl)nn(C)c1S(=O)(=O)NC(=O)Nc1nc(OC)cc(OC)n1
inactive: [1] | [2] | [3] | [4] | [5] | [7] | [8] | [10]

CCNc1nc(N)nc(Cl)n1
inactive: [1] | [2] | [3] | [4] | [5] | [6] | [7]

CCCOC(=O)c1ccc(C(=O)OCCC)nc1
inactive: [1] | [2] | [3] | [4] | [5] | [6] | [7] | [8] | [10]

C=CCOC(Cn1ccnc1)c1ccc(Cl)cc1Cl (stereo not given)
active: [7] 21.5 µM | [8] 71.7 µM
inactive: [1] | [2] | [3] | [4] | [5]

N[C@@H](Cc1cc(I)c(Oc2ccc(O)c(I)c2)c(I)c1)C(=O)O
inactive: [1] | [3] | [4] | [5] | [7] | [8]
active: [2] 16 µM | [8] 49.8 µM and 34.9 µM and 4.02 µM

CC(C)(c1ccc(O)cc1)c1ccc(O)cc1
active: [7] 27.4 µM | [8] 14.2 µM and 18.3 µM and 25.8 µM
inactive: [1] | [2] | [3] | [4] | [5] | [6] | [7] | [8] | [10]

C#C[C@]1(O)CC[C@H]2[C@@H]3CCC4=CC(=O)CC[C@@H]4[C@H]3CC[C@@]21CC
active: [7] 16 µM
inactive: [1] | [2] | [3] | [4] | [5] | [8]

CCC(C)OC(=O)N1CCCCC1CCO (stereo not given)
inactive: [1] | [2] | [3] | [4] | [5] | [6] | [7] | [8]

CC(C)CCCCCCc1ccc(O)cc1
inactive: [3] | [4] | [6] | [8] | [10]
active: [1] 7.98 µM | [2] 10.6 µM | [5] 11.2 µM | [7] 4.54 µM | [8] 11.1 µM | [10] 14.2 µM

COc1c(Cl)ccc(Cl)c1C(=O)O
inactive: [1] | [2] | [3] | [4] | [5] | [6] | [7] | [8] | [9] | [10]

CC(=O)[C@H]1CC[C@H]2[C@@H]3CCC4=CC(=O)CC[C@]4(C)[C@H]3CC[C@]12C
active: [2] 25.9 µM | [4] 136 µM | [7] 3.36 µM
inactive: [1] | [3] | [4] | [5] | [8]

S=C([S-])NCCNC(=S)[S-].[Mn+2]
inactive: [1] | [3] | [5] | [8]
active: [2] 26.8 µM

CCCCC(CC)CN1C(=O)C2C3C=CC(C3)C2C1=O (stereo not given)
inactive: [1] | [2] | [4] | [5]
active: [7] 31.2 µM | [8] 50 µM

CCC(O)=C1C(=O)CC(C(=O)O)CC1=O (stereo not given)
active: [8] 22.3 µM
inactive: [1] | [2] | [5] | [6] | [7] | [10]

CCOC(=O)[C@H](C)Oc1ccc(Oc2nc3ccc(Cl)cc3o2)cc1
inactive: [1] | [2] | [5] | [7] | [8] | [9] | [10]

COC(=O)c1ccccc1S(=O)(=O)NC(=O)Nc1nc(OC(F)F)cc(OC(F)F)n1
inactive: [1] | [2] | [4] | [5] | [7] | [8] | [10]

COC(=O)CSc1cc(N=c2sc(=O)n3n2CCCC3)c(F)cc1Cl
active: [8] 27.4 µM
inactive: [1] | [2] | [3] | [5] | [7]

COCCO
inactive: [1] | [2] | [3] | [5] | [6] | [7] | [8] | [10]

CCCN(CCC)C(=O)SCC
inactive: [1] | [2] | [3] | [5] | [7] | [8] | [9]

CC1(C)C(C=C(Cl)Cl)C1C(=O)OCc1cccc(Oc2ccccc2)c1 (stereo not given)
active: [7] 4.29 µM
inactive: [1] | [2] | [3] | [5]

C[C@]12CC[C@@H]3c4ccc(O)cc4C[C@@H](CCCCCCCCCS(=O)CCCC(F)(F)C(F)(F)F)[C@H]3[C@@H]1CC[C@@H]2O (stereo not given in full)
inactive: [1] | [2] | [4] | [5] | [6] | [8]
active: [7] 2.05 µM

O=C(Nc1ccc([N+](=O)[O-])cc1Cl)c1cc(Cl)ccc1O
inactive: [4] | [6] | [8] | [10]
active: [1] 0.189 µM | [2] 0.148 µM | [5] 20 µM | [7] 0.313 µM

CCCN(CCC)c1c([N+](=O)[O-])cc(C(F)(F)F)c(N)c1[N+](=O)[O-]
inactive: [4] | [6] | [8] | [10]
active: [1] 30.8 µM | [2] 30.3 µM | [5] 36.8 µM | [7] 13.2 µM
